We go through 9 compounds from PubChem BioAssay (Tox21).

Test [1] in a line: qHTS assay to identify small molecule antagonists of the retinoid acid receptor (RAR) signaling pathway - cell viability counter screen (AID 1159551). Also: nearly all actives have a fitted effect of over 35% in size. A digest of the protocol: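 Measured by luminescent ATP detection, viability reflects C3RL4 cells treated 6 h at 37 C with test chemicals in the presence of 1 uM (final) retinol.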
The nature of test [2]: qHTS assay to identify small molecule antagonists of the estrogen related receptor (ERR) signaling pathway from Tox21 library - cell viability counter screen (AID 1224834). Also: nearly all actives have a fitted effect of over 30% in size. Also: potency is read from the fitted curve at half-maximal effect. The procedure, abridged: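 Seeded ERR cells were rested 6 h at 37 C/5% CO2 before compounds, positive and negative controls or DMSO were added. Incubation continued for 17.5 h, and viability was then quantified by CellTiter-Fluor fluorescence.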
In general terms: In qHTS, concentration-response curves come from the screen itself.

The target of test [3] is Nuclear receptor subfamily 1 group I member 3 (Homo sapiens) (UniProt Q14994). Briefly: qHTS assay to identify small molecule antagonists of the constitutive androstane receptor (CAR) signaling pathway (AID 1224838).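 Also: HepG2 cells stably expressing hCAR with CYP2B6 luciferase reporter stimulated by CITCO; nearly all actives have a fitted effect of over 40% in size.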 The procedure, abridged:
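Human hepatoma HepG2 cells expressing hCAR and a CYP2B6 promoter (2.2 kb) luciferase construct; compound titration (15 points) with 50 nM CITCO final, 24 h at 37 C/5% CO2; luminescence via ONE-Glo after 30 min at room temperature.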

Test [4] has the same target. Briefly: qHTS assay to identify small molecule agonists of the constitutive androstane receptor (CAR) signaling pathway (AID 1224839).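 Also: HepG2 cells stably carrying human CAR and a CYP2B6 luciferase reporter; series mostly up to about 92 µM; nearly all actives have a fitted effect of over 15% in size.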 A digest of the protocol:
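Stable hCAR/CYP2B6-2.2kb HepG2 line in DMEM with 10% FBS; compounds (15 concentrations) and 0.75 uM PK11195 final, 24 h at 37 C/5% CO2, then ONE-Glo luminescence after 30 min.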

A short description of test [5]: qHTS assay to identify small molecule antagonists of the estrogen related receptor signaling pathway with the pleiotropic PPARgamma coactivator (PGC) from Tox21 10K library - cell viability counter screen (AID 1224840; active = well fitted cell-killing curve with a large enough effect in the repeat runs, not every such curve was filed as active; also: nearly all actives have a fitted effect of over 40% in size). The procedure, abridged:
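Seeded PGC/ERR cells (2,000/well, 6 h, 37 C/5% CO2) get compound by pin tool; 17.5 h incubation at 37 C; CellTiter-Fluor added, 30 min, fluorescence measured.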

For test [6], the target named is Thyrotropin receptor (Homo sapiens) (UniProt P16473). Briefly: qHTS assay to identify small molecule agonists of the thyroid stimulating hormone receptor (TSHR) signaling pathway (AID 1224843; calls by dose curve; also: nearly all actives have a fitted effect of over 45% in size). A digest of the protocol:
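A cell-based cAMP HTRF format was run in TSHR-transfected HEK293 cells, 800 per well. Treatment: 30 min, room temperature. Detection: 1 h with labelled cAMP and anti-cAMP cryptate. Concentration-response over 15 points, three replicates.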

A short description of test [7]: qHTS assay to identify small molecule antagonists of the retinoic acid receptor (RAR) signaling pathway (AID 1159552; also: nearly all actives have a fitted effect of over 50% in size; also: potency is read from the fitted curve at half-maximal effect). The procedure, abridged:
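Overnight-plated C3RL4 reporter cells get compound, then retinol to 1 uM final; plates sit 6 hr at 37 C, 5% CO2. A luciferase reagent is added and light output recorded after 30 min at room temperature.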

Test [8] in a line: qHTS assay to identify small molecule agonists of the retinoic acid receptor (RAR) signaling pathway (AID 1159553). A digest of the protocol:
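6 hr compound exposure (DMSO vehicle) of overnight-plated C3RL4 RARE-luc cells at 37 C; luminescence quantified after 30 min RT with luciferase reagent.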

In test [9] the target is Luciferin 4-monooxygenase (Photinus pyralis) (UniProt P08659). Briefly: qHTS assay to identify small molecule inhibitors of firefly luciferase (AID 1224835). Also: nearly all actives have a fitted effect of over 25% in size. Also: potency is read from the fitted curve at half-maximal effect. A digest of the protocol:
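Inhibition of purified Photinus luciferase is measured by luminescence. Substrate levels (D-luciferin, ATP) sit at their KM values. Each compound is tested in a concentration series.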

Test [10] can be described thus: qHTS assay to identify small molecule agonists of the constitutive androstane receptor (CAR) signaling pathway - cell viability counter screen (AID 1224836). Also: series mostly up to about 92 µM; nearly all actives have a fitted effect of over 45% in size. The procedure, abridged:
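Fluorescence from CellTiter-Fluor indicates live cells after 23 h exposure. The human hepatoma line expresses hCAR and a CYP2B6-2.2kb reporter. Incubation medium contains 0.75 uM PK11195 (final).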

Test [11] can be described thus: qHTS assay to identify small molecule antagonists of the constitutive androstane receptor (CAR) signaling pathway - cell viability counter screen (AID 1224837). Also: series mostly up to about 92 µM; nearly all actives have a fitted effect of over 45% in size. The procedure, abridged: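 To flag cytotoxic false antagonists, HepG2 hCAR/CYP2B6-2.2kb cells were treated 23 hr with 15-concentration compound series and 50 nM CITCO at 37 C/5% CO2; CellTiter-Fluor fluorescence was the measured end point.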

Test [12] can be described thus: qHTS assay to identify small molecule antagonists of the estrogen related receptor signaling pathway with the pleiotropic PPARgamma coactivator (PGC) from Tox21 10K library (AID 1224841; call rule not given here; also: series mostly up to about 92 µM; actives are mostly falling curves and most rising ones were filed inactive; nearly all actives have a fitted effect of over 50% in size). The procedure, abridged:
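Test chemicals dissolved in DMSO were applied to pre-incubated (6 h) PGC/ERR cells at 2,000 cells/well for an 18 h, 37 C treatment; reporter luminescence was then read using One-Glo.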

Test [13] in a line: qHTS assay to identify small molecule agonists of the estrogen related receptor signaling pathway with the pleiotropic PPARgamma coactivator (PGC) from Tox21 10K library (AID 1224842). Also: nearly all actives have a fitted effect of over 15% in size. A digest of the protocol:
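Luminescence from One-Glo (30 min, room temperature) measured after PGC/ERR cells had 18 h at 37 C with pinned compound (23 nL in DMSO). Cells had been seeded at 2,000 per well and pre-incubated 6 h.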

Test [14] is described as follows: qHTS assay to identify small molecule antagonists of the estrogen related receptor (ERR) signaling pathway - cell viability counter screen (AID 1224818). Also: series mostly up to about 46 µM. A digest of the protocol:
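Compounds dissolved in DMSO were applied to ERR cells seeded at 2,000 per well 6 h earlier. Cell viability followed 17.5 h later via 30-min CellTiter-Fluor fluorescence.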

A short description of test [15]: qHTS assay to identify small molecule antagonists of the estrogen related receptor signaling pathway with the pleiotropic PPARgamma coactivator (PGC) cell viability counter screen (AID 1224822; also: series mostly up to about 46 µM). The procedure, abridged: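 Counter screen for cell viability: PGC/ERR cells, 6 h pre-incubation after plating, 17.5 h compound exposure at 37 C, fluorescence from CellTiter-Fluor after 30 min.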

Inconclusive results are not listed. Activity calls are given as the source filed them. Unless noted, calls follow the shape of the dose curve; as a rule, active = well fitted curve in the direction sought with a large enough effect in the repeat runs; inconclusive = weak or mixed curves; inactive = no such curve, though single readings can be large; an effect the other way counts as inactive or inconclusive.

Sequence of Thyrotropin receptor (Homo sapiens) (P16473 whole entry, looked up): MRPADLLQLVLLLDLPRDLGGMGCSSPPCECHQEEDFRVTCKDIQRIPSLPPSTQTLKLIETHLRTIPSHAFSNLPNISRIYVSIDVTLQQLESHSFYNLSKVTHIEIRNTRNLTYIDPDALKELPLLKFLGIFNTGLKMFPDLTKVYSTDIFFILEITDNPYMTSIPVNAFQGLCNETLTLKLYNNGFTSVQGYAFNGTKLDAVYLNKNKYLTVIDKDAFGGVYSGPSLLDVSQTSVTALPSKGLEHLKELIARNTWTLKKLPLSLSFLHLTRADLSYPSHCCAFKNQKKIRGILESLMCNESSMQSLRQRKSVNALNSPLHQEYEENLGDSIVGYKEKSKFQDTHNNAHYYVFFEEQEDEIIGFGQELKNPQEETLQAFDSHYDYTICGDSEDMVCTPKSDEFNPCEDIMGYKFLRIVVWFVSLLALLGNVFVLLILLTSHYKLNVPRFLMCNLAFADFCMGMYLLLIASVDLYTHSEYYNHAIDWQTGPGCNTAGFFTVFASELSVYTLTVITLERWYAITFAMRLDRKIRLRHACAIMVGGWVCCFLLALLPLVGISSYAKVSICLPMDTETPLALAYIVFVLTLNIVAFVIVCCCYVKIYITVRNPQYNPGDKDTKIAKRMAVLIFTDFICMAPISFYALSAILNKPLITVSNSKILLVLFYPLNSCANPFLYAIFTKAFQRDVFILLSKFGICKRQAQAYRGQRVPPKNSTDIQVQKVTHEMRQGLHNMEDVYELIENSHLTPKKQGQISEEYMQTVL
Sequence of Nuclear receptor subfamily 1 group I member 3 (Homo sapiens) (Q14994 whole entry, looked up): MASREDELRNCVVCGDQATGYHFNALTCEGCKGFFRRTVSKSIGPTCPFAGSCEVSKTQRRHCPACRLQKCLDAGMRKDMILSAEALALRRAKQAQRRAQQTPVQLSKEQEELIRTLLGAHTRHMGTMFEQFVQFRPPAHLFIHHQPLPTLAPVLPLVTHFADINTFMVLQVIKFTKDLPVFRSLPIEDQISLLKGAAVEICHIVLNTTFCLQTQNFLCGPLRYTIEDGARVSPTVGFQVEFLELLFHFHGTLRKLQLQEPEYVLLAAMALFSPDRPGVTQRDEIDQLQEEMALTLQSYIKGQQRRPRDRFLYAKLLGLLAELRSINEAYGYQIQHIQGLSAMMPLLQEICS
Sequence of Luciferin 4-monooxygenase (Photinus pyralis) (P08659 whole entry, looked up): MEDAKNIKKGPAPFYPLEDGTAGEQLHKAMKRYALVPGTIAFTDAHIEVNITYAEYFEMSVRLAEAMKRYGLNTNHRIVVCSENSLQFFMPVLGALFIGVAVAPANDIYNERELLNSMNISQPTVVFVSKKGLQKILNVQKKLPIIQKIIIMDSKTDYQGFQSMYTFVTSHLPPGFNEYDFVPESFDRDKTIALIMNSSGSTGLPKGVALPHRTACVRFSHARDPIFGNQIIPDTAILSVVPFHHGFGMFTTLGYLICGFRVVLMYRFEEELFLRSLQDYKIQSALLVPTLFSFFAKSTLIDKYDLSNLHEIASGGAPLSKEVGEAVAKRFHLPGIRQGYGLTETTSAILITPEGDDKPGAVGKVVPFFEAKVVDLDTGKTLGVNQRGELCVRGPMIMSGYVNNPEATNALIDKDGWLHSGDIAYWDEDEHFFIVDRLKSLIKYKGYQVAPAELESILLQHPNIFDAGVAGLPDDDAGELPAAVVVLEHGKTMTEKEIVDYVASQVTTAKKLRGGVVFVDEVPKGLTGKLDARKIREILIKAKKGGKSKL

`COc1ccccc1OC(=O)Oc1ccccc1OC`: the Potency result in test [1], in [2], in test [3], in test [4], in test [5] and in [6] was “inactive” throughout.
With `C[C@H](CCC(=O)O)[C@H]1CC[C@H]2[C@@H]3[C@H](O)C[C@@H]4C[C@H](O)CC[C@]4(C)[C@H]3CC[C@]12C`, the Potency entry in [1], in test [7], in test [8], in test [10], in [11] and in [5] was “inactive” each time. The Potency result in [12] and in test [6] was “inactive” in each case. For the same compound, the Potency in test [9] was 79.9 µM (active).
Regarding `CCCC(C)C`, the Potency result in test [1], in test [7], in test [8], in test [9], in test [11] and in [5] was “inactive” throughout. In addition, the Potency entry in test [6] was “inactive”.
With `CC(C)(C)C(=O)OCOP(=O)(COCCn1cnc2c(N)ncnc21)OCOC(=O)C(C)(C)C`, the Potency result in test [1], in [2], in test [9] and in [5] was “inactive” throughout. The Potency in [7] was 3.76 µM (active).
Take `CC[C@]12CCCN3CCc4c(n(c5ccccc45)C(=O)C1)[C@@H]32`: the Potency result in test [1], in test [8], in [9], in [5], in [12] and in test [13] was “inactive” in each case. Besides, the Potency entry in [6] is “inactive”. In test [2], the Potency was 9.44 µM (active).
With `CN(C)C/C=C(/c1ccc(Br)cc1)c1cccnc1`, the Potency result in test [1], in [8], in test [2], in test [9], in [11] and in [5] was “inactive” each time. The Potency result in test [6] was “inactive”. The call in [14] and in [15] was inactive.
With `CCCCCCc1ccc(N)cc1`, the Potency entry in [1], in [7], in test [10], in test [11], in test [3] and in test [4] was “inactive” in each case. Besides, the Potency entry in [5], in [12], in test [13] and in test [6] was “inactive” in each case.
Turning to `C=CC[N+]1([C@H]2C[C@H]3[C@@H]4CC[C@H]5C[C@H](OC(C)=O)[C@@H](N6CCCCC6)C[C@]5(C)[C@H]4CC[C@]3(C)[C@H]2OC(=O)CC)CCCCC1`, the Potency result in [1], in test [8], in [2], in [9], in [10] and in [11] was “inactive” in each case. In addition, the Potency result in test [3], in [5], in test [13] and in [6] was “inactive” each time.
For `Cc1cc(CC(=O)O)c(C)n1-c1ccc(Cl)cc1`, the Potency entry in test [1], in test [7], in test [8], in [10], in test [11] and in test [5] was “inactive” throughout. In addition, the Potency result in test [12] and in [13] was “inactive” throughout.
